Laboratory results reported in PubChem BioAssay AID743415 (Broad Institute, 2014).
Potency and affinity values are given separately. Activity calls are given as the source filed them.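 Rule for the calls: active = compounds lowering Shn3 expression whose fitted half-maximal concentration is at most twice the top valid dose; inconclusive = flat partial decrease or an invalid curve fit; inactive = the rest.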

Assay: Shn3 transcript knock-down in Clone20 cells – cell-based, qPCR, cherry-pick, dose response (AID 743415)
Details: Shn3 mRNA qPCR, overnight; series mostly up to 35 µM

outcome, inactive:
Cc1nc2ccccc2cc1OCc1ccc(F)cc1
Cc1ccc([C@@H]2CC(=O)[C@@H]3CN(S(=O)(=O)c4ccccc4C)[C@H](c4ccc(Cl)cc4)C[C@@H]3N2S(=O)(=O)c2ccc(C)cc2)cc1
Cc1ccc(-c2nc3ncccc3o2)cc1NC(=O)c1sc2ccccc2c1Cl
Cc1ccc(NC(=O)c2ccc(Cl)c(N3C(=O)C=CC3=O)c2)cc1
COc1ccccc1NC(=O)Cn1cc(C(=O)C2CC2)c2ccccc21
CNc1ccccc1C(C)(C)c1cc(-c2cccc(OC)c2)no1
CC(C)(C)C(=O)Nc1cc2nn(-c3ccccc3)nc2cc1Cl
COc1cc(NC(=O)c2cccc3c(-c4cccnc4)coc23)cc(OC)c1OC
O=C(Nc1ccc(Cl)cc1)c1cc(S(=O)(=O)N2CCOCC2)cs1
COc1ccc(C(=O)Nc2nc3ccccc3s2)c(OC)c1
COc1cccc(-n2c(C)nc3c(cnn3-c3ccc(Cl)cc3)c2=O)c1
Cc1onc(-c2ccccc2Cl)c1C(=O)N(C)C1CCCCC1
CCN(CC)c1ccc(NC(=O)CN2C(=O)CSc3ncccc32)c(C)c1
Cc1ccnc(SCC(=O)Nc2sc3c(c2C#N)CCCC3)n1
Cc1ccc(NC(=O)c2cc(S(=O)(=O)NCCC3=CCCCC3)ccc2F)cc1F
CCOC(=O)N1CCN(c2ccc(S(=O)(=O)N(Cc3ccccc3)Cc3ccccc3)cn2)CC1
O=C(c1cc(COc2ccc3ncccc3c2)on1)N1CCCCCC1
